# Unmarked numbers belong to inactive results. Active and inactive are the calls of the source.
# Test: basal S. cerevisiae growth modulation, no modifier, primary screen, OD600, strain BY4716, 24 h, basal condition (AID 1173)
# Details: OD600, 24 h, higher = more signal, called active from +8 up or from −8 down
row,SMILES,z-score
1,CCCC=C(CCC)[C@@H](NC(=O)c1ccc(-c2ccccc2)cc1)c1ccc(C(=O)OC)cc1,1.44
2,COC(=O)[C@@]1(Cc2ccccc2)[C@H]2c3cc(C(=O)N4CCCC4)n(Cc4ccccn4)c3C[C@H]2CN1C(=O)c1ccccc1,1.32
3,O=C(CS)NCCCCCNC(=O)[C@@H]1C[C@@H]2C(=O)N[C@@H](Cc3ccccc3)C(=O)N2[C@@H]1c1ccc(O)cc1,-0.391
4,CC(C)C[C@@H]1NC(=O)[C@H]2C[C@@H](C(=O)NCCCCCCN(C)C)[C@@H](c3cccc(OCCO)c3)N2C1=O,-0.0693
5,COCCCNC(=O)[C@@]1(CCS(=O)(=O)c2ccccc2)N=C(c2ccc(OCCCO)cc2)O[C@H]1c1ccccc1,-0.44
6,Cc1ccc(S[C@]2(C(=O)NCC(F)(F)F)CC(=O)N(Cc3ccccc3Cl)[C@@H]2c2ccc(CO)cc2I)cc1,-3.36
7,O=C1O[C@@H](c2ccccc2)[C@@H](c2ccccc2)N2[C@@H](c3ccc(OCCO)cc3)[C@]3(C(=O)Nc4ccc(C#CCCO)cc43)[C@@H](C(=O)N3CCCCCCC3)[C@H]12,-0.355
8,CCOC(=O)C1=CCC(c2cc3ccccc3[nH]2)NC1 (stereo unspecified),-3.2
9,O=C1NC(=O)C2C1C=CC(C(O)Cc1ccccc1)N2Nc1ccccn1 (stereo unspecified),0.424
10,C#C[C@@H]1Oc2ccccc2S(=O)(=O)N2CCC[C@H]12,-2.6
11,COc1ccc([Si](C)(C)[C@H]2[C@H](CCO)O[C@@]3(C(=O)N(Cc4cccc(NC(=O)[C@H](C)O)c4)c4ccccc43)[C@@H]2C)cc1,-0.321
12,C=CCOC(=O)[C@H]1[C@@H]2C(=O)O[C@@H](c3ccccc3)[C@@H](c3ccccc3)N2[C@@H](c2ccc(OCCOC(=O)[C@H]3C[C@H]4C(=O)N5CCC[C@H]5C(=O)N4[C@H]3c3cccc(OCCO)c3)cc2)[C@]12C(=O)Nc1ccc(I)cc12,0.0932
13,C=C(/C(=C/C[C@@H](OC(=O)c1ccncc1)c1ccc(OCCO)cc1)c1cnc2ccccc2c1)C(C)C,-18.5 (active)
14,O=C1C[C@]2(c3ccc([N+](=O)[O-])cc3)C(=O)N(CCN3CCOCC3)c3cc(CO)ccc3[C@H]2N1CC12CC3CC(CC(C3)C1)C2,-0.0207
15,CC(C)C[C@@H]1NC(=O)[C@H]2C[C@@H](C(=O)O)[C@@H](c3ccc(O)cc3)N2C1=O,0.0437
16,COCCOC(=O)N1C(=O)[C@@]2(c3cc(C#Cc4ccc(OC)cc4)ccc31)[C@H](c1ccc(O)cc1)N1[C@H](c3ccccc3)[C@H](c3ccccc3)OC(=O)[C@H]1[C@@H]2C(N)=O,-0.306
17,CC(C)NC(=O)[C@@]1(C)c2ccccc2C(=O)N(Cc2cc(F)cc(C(F)(F)F)c2)[C@H]1c1ccc(CO)cc1,0.118
18,COCCOC(=O)N1C(=O)[C@@]2(c3ccccc31)[C@H](C(N)=O)[C@H]1C(=O)O[C@H](c3ccccc3)[C@H](c3ccccc3)N1[C@@H]2c1ccccc1OCCO,0.225

row,SMILES,z-score
1,CN1C(=O)C2C=CC(C(O)c3ccc(I)cc3)N(NC(=O)OC(C)(C)C)C2C1=O (stereo unspecified),0.9
2,C=CCC(OC(C)=O)[C@@H]1[C@@H](N(Cc2cc3ccccc3o2)C(=O)Cc2ccc(F)cc2)c2cc(OCCCO)ccc2N1C(=O)Cc1ccc(OC)cc1 (stereo partly specified),-0.449
3,CN1C(=O)C2C=CC(C(O)C(c3ccccc3)c3ccccc3)N(NC(=O)OC(C)(C)C)C2C1=O (stereo unspecified),-4.58
4,COCCCNC(=O)[C@]1(CCC(=O)OC(C)(C)C)N=C(c2ccc(OCCCO)cc2)O[C@@H]1c1ccccc1N=[N+]=[N-],-0.334
5,O=C1O[C@@H](c2ccccc2)[C@@H](c2ccccc2)N2[C@@H](c3ccccc3OCCO)[C@]3(C(=O)Nc4ccc(C#CCCO)cc43)[C@@H](C(=O)O)[C@H]12,-1.28
6,CN1C(=O)C2C(C1=O)C1C=C(CCCO)C2C(c2ccc(CN3CCCC3)cc2)N1C (stereo unspecified),1.04
7,COC(=O)[C@@]1(Cc2ccc(F)cc2)[C@@H]2C(=CC(=O)[C@H]2CC(=O)C(=O)N(C)C)CN1C(=O)c1ccccc1,1.69
8,[N-]=[N+]=NCc1ccccc1C[C@]1(C(=O)NCc2ccccc2)N=C(c2ccc(OCCCO)cc2)O[C@H]1c1ccccc1N=[N+]=[N-],0.316
9,C=C(COC)/C(=C/C[C@H](OC(=O)c1ccncc1)c1ccc(CO)o1)c1cc(C(=O)OC)ccc1OC,-0.154
10,CS(=O)(=O)CCOC(=O)C1=CC(CCCO)=CC(c2cccs2)N(Cc2cccc(OC(F)(F)F)c2)C=C1C(=O)OCCS(C)(=O)=O (stereo unspecified),-3.44
11,CCCNC(=O)[C@@H]1c2ccccc2C(=O)N(Cc2ccccc2Cl)[C@H]1c1ccc(CO)cc1,-0.768
12,CCc1cccc(NC(=O)O[C@H]2[C@H](OC(=O)Nc3ccc4c(c3)OCO4)[C@@H](OC(=O)Nc3ccc4c(c3)OCO4)[C@@H](OC)O[C@@H]2CO)c1,1.04
13,COC(=O)[C@@]1(Cc2ccc(OC)cc2)[C@H]2c3cc(C(=O)N4CCCC4)n(Cc4cc(F)c(F)c(F)c4)c3C[C@H]2CN1C(=O)c1ccccc1,1.35
14,CN(C)C(=O)[C@@]1(Cc2ccccc2)N=C(c2ccc(OCCCO)cc2)O[C@H]1c1ccccc1CN=[N+]=[N-],-0.618
15,COc1ccc([Si](C)(C)[C@@H]2[C@@H](CCO)O[C@]3(C(=O)N(Cc4ccc(NC(C)=O)cc4)c4ccccc43)[C@H]2C)cc1,1.6
16,O=C1O[C@@H](c2ccccc2)[C@@H](c2ccccc2)N2[C@@H](c3ccc(O)cc3)[C@]3(C(=O)Nc4ccccc43)[C@@H](C(=O)O)[C@H]12,-0.922
17,O=C1c2ccccc2[C@@]2(Cc3ccccc3N(C3CC3)C2=O)[C@H](c2ccc(CO)cc2)N1Cc1ccccc1C(F)(F)F,0.194
18,O[C@@H](Cc1ccccc1)[C@H]1C2C=CCCC(c3ccccc3)=C2CN1Cc1cccc(Cl)c1 (stereo partly specified),-3.75
